An excerpt weighted towards active compounds, which were near 1.5% of everything screened.
ALOX12 inh = Primary qHTS assay for inhibitors of human arachidonate 12S-lipoxygenase (ALOX12): Round 2. 1.1% of 580,000 active. AID 1671190, 2021. Polyunsaturated fatty acid lipoxygenase ALOX12 (Homo sapiens), P18054. Potency, µM (titrated, usually from 108 µM), for inactives: at the top dose activity change, negative = inhibition, hits mostly inhibitors. purified 12hLO, xylenol orange hydroperoxide absorbance; further: potency means the concentration at half of the fitted maximal effect; on the % scale 0 is the no-effect control and ±100 the full control effect
Target sequence (P18054 whole entry, looked up): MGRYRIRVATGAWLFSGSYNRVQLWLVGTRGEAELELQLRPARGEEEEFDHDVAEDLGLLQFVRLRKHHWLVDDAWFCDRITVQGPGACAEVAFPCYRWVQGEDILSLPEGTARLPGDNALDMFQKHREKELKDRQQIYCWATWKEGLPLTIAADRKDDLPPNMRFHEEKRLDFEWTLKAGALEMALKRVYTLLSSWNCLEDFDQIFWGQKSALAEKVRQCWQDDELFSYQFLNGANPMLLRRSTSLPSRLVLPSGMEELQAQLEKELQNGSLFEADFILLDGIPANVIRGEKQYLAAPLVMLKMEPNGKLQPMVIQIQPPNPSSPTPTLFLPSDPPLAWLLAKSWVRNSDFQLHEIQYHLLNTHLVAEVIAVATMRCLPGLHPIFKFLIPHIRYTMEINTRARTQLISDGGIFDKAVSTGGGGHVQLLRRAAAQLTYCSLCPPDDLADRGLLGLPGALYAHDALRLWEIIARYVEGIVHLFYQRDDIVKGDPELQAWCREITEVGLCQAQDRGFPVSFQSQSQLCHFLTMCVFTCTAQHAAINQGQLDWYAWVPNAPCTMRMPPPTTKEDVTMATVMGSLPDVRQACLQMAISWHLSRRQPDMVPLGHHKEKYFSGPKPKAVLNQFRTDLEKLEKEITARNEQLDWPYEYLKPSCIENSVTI
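Purified human 12hLO (150 nM final) in 25 mM Hepes, 0.01% Triton X-100, pH 7.0 was preincubated 15 min at room temperature with compound. Then 40 uM arachidonic acid was added, 30 min. Hydroperoxide was read by Fe-XO absorbance ratio 573/405 nm.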
IL-2 act = qHTS of IL-2 Activators. activation, % (series mostly up to about 46 µM). IL-2 activation reporter assay, cell-based qHTS; stimulated with anti-CD3/CD4/CD28 beads; in transgenic mouse T cells. 0.065% of 360,000 active; in the data active means activation above about 50%; inconclusive means mostly about 30% to 49%; further: 0% is about no effect
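Unstimulated transgenic mouse T cells; 60-min compound exposure; bead-based TCR/CD4/CD28 stimulation; 18 h culture, 37 degrees C; dual fluorescence (EGFP, DsRed) plate cytometry.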
uPA generation = qHTS for Inhibitors of Cell Surface uPA Generation. 0.31% of 330,000 active. AID 540303, 2011. Potency, µM (top dose mostly 38.3 µM), without a hit: top-dose activity change, negative = inhibition, actives largely listed as inhibitors. cell surface uPA generation assay, qHTS; active means well fitted inhibition curve with a large enough effect; inconclusive means small, poorly fitted or top-dose-only effect; inactive means no such curve, though single readings can be large or run the other way; tested in mouse RAW 264.7 cells; further: potency means the concentration at half of the fitted maximal effect; on the % scale 0 is the no-effect control and ±100 the full control effect; nearly all actives have a fitted effect of over 55% in size
Nrf2 activator = qHTS of Nrf2 Activators; AREc32 ARE-luciferase reporter (MCF7-derived line), luminescence, 24 h; Potency, µM (highest dose often 46.1 µM), for inactives: at the highest dose activation, most hits filed as activators; 0.31% of 410,000 active; AID 624171, 2012; further: potency means the concentration at half of the fitted maximal effect; % of control where 0% means no effect; nearly all actives have a fitted effect of over 65% in size
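Luminescent ARE reporter assay in AREc32_Fluc cells: overnight plating at 37 deg C, 24 hr compound incubation, Steady-Glo added, 30 min RT before reading.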
a7 integrin act = qHTS for Activators of Integrin-Mediated Alleviation for Muscular Dystrophy; alpha7betagal myoblasts, beta-gal FDG fluorescence, 48 h; Potency, µM (series often up to 38.3 µM), for inactives: at the highest dose activation, usual class: activators; 0.064% of 350,000 active;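 further: potency means the concentration at half of the fitted maximal effect; 100% = response of the positive control SU9516; nearly all actives have a fitted effect of over 60% in size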
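alpha7betagal+/- myoblasts (passage 13, 250/well) treated 48 h at 37C with compounds at 1:260 dilution of DMSO stock. Lysed, then beta-galactosidase activity read as FDG fluorescence (ex 480/em 540) after 30 min, with pre-read for autofluorescence.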
Numbers without * were called inactive; i = inactive; ? = inconclusive; . = no result given; [ ] = remark or other dose. Unless noted, the call rests on the fitted dose curve; in most records, active means well fitted curve in the direction sought with a large enough effect; inconclusive means small, poorly fitted or top-dose-only effect, or another doubt; inactive means no such curve, though single readings can be large; an effect the other way counts as inactive or inconclusive.

SMILES	ALOX12 inh	IL-2 act	uPA generation	Nrf2 activator	a7 integrin act
O=C(O)C(Cc1ccccc1)N1C(=O)/C(=C/C=C/c2ccco2)SC1=S (configuration not stated)	5.6µM*	1	0%	-1%	-17%
CC(C)C(=O)Nc1nnc(-c2ccco2)s1	-5%	-4	-21%	10µM*	-22%
Clc1ccc2c(NCc3ccccn3)ncnc2c1	-21%	-1	2%	6.3µM*	0%
COc1ccc(C(C(=O)NCc2ccccc2)n2c(=O)c(-c3ccco3)nc3ccccc32)cc1 (configuration not stated)	40µM*	0	.	.	.
COc1ccc(/C=C(\C#N)c2nc3ccccc3[nH]2)c(OC)c1	57%	.	.	.	.
CCOc1ccc(-c2nc(=S)[nH][nH]2)cc1	25µM*	0	0%	6%	4%
COc1ccc(C2=CC3=C(Br)C(=O)C(C)(OC(=O)c4cccs4)C(=O)C3=CO2)cc1 (configuration not stated)	6.3µM*	0	-2%	7%	1%
CCOc1ccc(N(CC(=O)Nc2ccccc2Cl)S(C)(=O)=O)cc1	0%	-1	10µM*	4%	0%
CCOc1ccc(NC(=O)c2cc(=O)c3ccccc3o2)cc1OC	6%	.	.	.	.
O=C(NN/C(=N/S(=O)(=O)c1ccc(Cl)cc1)c1ccccc1)c1cccc(Cl)c1	-1%	0	-5%	4.5µM*	-20%
COc1ccc(-c2ccc3ncc(Nc4ccc(CCO)cc4)n3n2)cn1	19%[176 µM]	.	.	.	.
COCc1cc(S(=O)c2ccc(Cl)cc2)nc(C)n1 (configuration not stated)	?	-1	5µM*	-2%	-3%
O=C(/C=C/c1ccccc1)c1cc2ccccc2oc1=O	13%	.	.	.	.
Cc1ccc(C(=O)N2CCC3(CC2)NC(=O)N(c2ccc(F)cc2)N3)cc1	3.2µM*	.	.	.	.
O=C(O)c1ccc(N/C(=N\S(=O)(=O)c2ccc(Cl)cc2)c2ccccc2)cc1	71%	-3	3%	-1%	11%
O=C(NCCc1ccc(Cl)cc1)c1ccccn1	32µM*	.	.	.	.
O=C(Nc1ccc([C@H]2OCC(=O)N(Cc3ccncc3)[C@@H]2CO)cc1)c1ccc(C(F)(F)F)cc1	7%	.	.	.	.
COCCSc1ccccc1C(=O)Nc1nccs1	14µM*	-1	-1%	0%	-12%
CCNc1nc2c(c(=O)n(C)c(=O)n2C)n1CC(O)COc1ccccc1C (configuration not stated)	-6%	.	.	.	.
O=C(c1ccc2ccccc2n1)N1CCN(C2CC2)CC1	-1%	.	.	.	.
CC1CC(C)CN(C(=O)/C=C/c2ccc([N+](=O)[O-])s2)C1 (configuration not stated)	?	2	3.5µM*	?	-13%
CCOC(=O)c1sc(NC(=O)C2CC2)cc1C	5%	1	-10%	0%	-3%
COC(=O)c1ccc(C2CC(=O)Nc3sc(C(=O)Nc4cccc(C(F)(F)F)c4)c(C)c32)cc1 (configuration not stated)	-1%	.	.	.	.
O=C(O)c1cc(/C=C/c2ccc(N3CCOCC3)cc2)nc2ccccc12	-27%	1	-19%	-1%	-21%
CN(C)/N=C/C=C1\CC/C(=C\c2ccc(Br)cc2)C1=O	31%	2	3%	1%	-22%
SMILES	ALOX12 inh	IL-2 act	uPA generation	Nrf2 activator	a7 integrin act
CCN(C(=S)Nc1cccc(C)c1)c1ccccc1	-23%	6	2%	-1%	-4%
Cc1ccccc1C(=O)NNC(=S)NC(=O)c1ccc(Cl)cc1Cl	?	-1	1%	2%	-18%
Cc1nc(-c2ccccc2F)sc1C(=O)N1CCCC(C(=O)O)C1 (configuration not stated)	-1%	.	.	.	.
COc1cc(OC)c(OC)cc1/C=C(/C#N)C(=O)c1c(Cl)cccc1Cl	5%	.	.	.	.
CCOC(=O)C(=CNNc1cccc(Cl)c1)C(=O)OCC	13µM*	1	-4%	4%	-3%
COC(=O)c1cccc(Nc2ncnc3ccc(C)cc23)c1	20%	-1	-5%	3%	-3%
COc1ccc(Cn2c(CO)cnc2SCC(=O)Nc2ccc(F)cc2F)cc1	14%	.	.	.	.
Cc1cccc2c(-c3ccccc3)cc(=O)[nH]c12	0%	0	-5%	0%	10%
O=C(Nc1nnc(C2=COCCO2)o1)c1ccc(Cl)cc1	40µM*	-2	-5%	2%	29%
COC(=O)c1sccc1NC(=O)c1ccccc1	3%	-4	1%	7.1µM*	-26%
COCCNC(=S)N/N=C(\C)c1ccc(Cl)c(Cl)c1Cl	40µM*	-4	-3%	7%	7%
CSC1=NC(C)(C)C=C(/C=C/c2ccc(Cl)cc2Cl)N1	?	4	-9%	25µM*	-65%
Cc1cccc(OCC(=O)NNC(=O)c2ccc3c(c2)NC(=O)C(C)S3)c1 (configuration not stated)	15%	.	.	.	.
CCOC(=O)c1c(C)[nH]c(C)c1C(=O)COC(=O)/C=C/c1ccc(OC)cc1	-26%	-3	2.5µM*	0%	-17%
S=C(NCCCc1ccccc1)Nc1ccc(Br)cc1Cl	45µM*	.	.	.	.
Oc1cccc(-c2sc3ccccc3c2-c2ccc(OCCN3CCCCC3)cc2)c1	?	-1	.	-1%	.
COc1cccc(C2=CC(=O)CC(c3ccco3)C2)c1 (configuration not stated)	35µM*	3	-7%	10%	-9%
CN(C(=O)Nc1ccccc1F)C(c1ccc(Cl)cc1)c1nccn1C (configuration not stated)	38%	.	.	.	.
O=C(Nc1ccc2ccccc2n1)c1ccccc1Br	-14%	0	-8%	11µM*	-10%
O=C(Nc1cccc([N+](=O)[O-])c1)c1cnccn1	-10%	-2	4%	?	18%
Nc1ccc2nc(-c3cc(Cl)c(N)c(Cl)c3)[nH]c2c1	96%	-1	-7%	12%	0%
CCc1nnc(NS(=O)(=O)c2ccc(NC(=S)NC(=O)c3ccccc3)cc2)s1	7.9µM*	-2	2%	1%	-3%
Cc1ccc(-n2nc3ccc(N)cc3n2)cc1C	45µM*	2	?	1%	-2%
COCCn1cnnc1SCc1csc(-c2cc(Br)ccc2OC)n1	16µM*	.	.	.	.
CC(=O)N=Cc1c(C)c(C#N)c(=O)n(C)c1O	-2%	1	23%	0%	?
CCN1CCN(c2nc3ccccc3nc2NS(=O)(=O)c2cc(Cl)ccc2Cl)CC1	25µM*	.	.	.	.
CN1CCN(c2cc(-c3ccoc3)ncn2)CC1	11µM*	.	.	.	.
COc1ccc(Oc2coc3c(CN(C)C)c(O)ccc3c2=O)cc1	2%	-3	-2%	0%	25%
O=C(CSc1ccccc1Cl)N1CCNC1=O	-6%	.	.	.	.
